# Shiga toxin inh = A qHTS for Small Molecule Inhibitors of Shiga Toxin | Vero cells, Shiga toxin protein synthesis inhibition reporter | inhibition, % at 38.7 µM | 290,000 compounds, 9.2% hits; in the data active = inhibition mostly above about 28%, no sharp cut-off; inactive = mostly below about 43%; also: 0% is about no effect
# FBPA Giardia inh = qHTS Assay for Inhibitors of Fructose-1,6-bisphosphate Aldolase from Giardia Lamblia; purified Giardia FBPA; 290,000 compounds, 0.71% hits; AID 2451, 2010; Potency, µM (doses to about 59.6 µM), inactives show at the top dose activity, negative = inhibition, actives largely listed as inhibitors; also: potency is read from the fitted curve at half-maximal effect; % is scaled to controls: 0 for no effect and ±100 for the full control effect; nearly all actives have a fitted effect of over 55% in size
#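 40 nM FBPA preincubated 10 min at RT with compound (up to 57.5 uM final), then substrate plus GAPDH/TPI/NAD/arsenate coupling and diaphorase/resazurin added. Fluorescence read after 20 min at RT, 525/598 nm.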
# RE007 growth inh = qHTS Assay for Inhibitors of the HIV-1 protein Vpr. S. pombe RE007 Vpr strain, BacTiter-Glo ATP luminescence, 24 h. Potency, µM (top dose mostly 92.2 µM), for inactives: at the top dose activity change, negative = less growth, hits mostly inhibitors. 360,000 compounds, 0.21% hits. AID 651644, 2012; active = well fitted falling curve with a large enough effect; inconclusive = small, poorly fitted or top-dose-only effect; inactive = no such curve, though single readings can be large or run the other way; also: potency is read from the fitted curve at half-maximal effect; % is scaled to controls: 0 for no effect and ±100 for the full control effect; nearly all actives have a fitted effect of over 50% in size
#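 Fission yeast RE007 carrying one integrated HIV-1 vpr copy, seeded at OD 0.01 in PMG+AL medium with 23 nL pinned compound. Grown 24 h at 30 degrees; viability read by BacTiter-Glo luminescence after 5 min.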
# CHX counter = Cycloheximide Counterscreen for Small Molecule Inhibitors of Shiga Toxin; max response, %; cell reporter, cycloheximide protein synthesis inhibition counterscreen; AID 2314, 2010; 300,000 compounds, 12% hits; in the data active = max response mostly above about 13%, no sharp cut-off; inactive = mostly below about 14%; also: read at 38.3 µM for the half of the compounds with a filed dose; 0% is about no effect
# LmPK inhibitor = qHTS Assay for Inhibitors of Leishmania Mexicana Pyruvate Kinase (LmPK). Q27686. purified LmPK, Kinase-Glo ATP luminescence, 1 h. Potency, µM (series often up to 57.5 µM), for inactives: at the top dose activity change, negative = inhibition, actives largely listed as inhibitors. 290,000 compounds, 0.37% hits. AID 1721, 2009; also: potency is read from the fitted curve at half-maximal effect; % is scaled to controls: 0 for no effect and ±100 for the full control effect
# Target sequence (Q27686 whole entry, looked up): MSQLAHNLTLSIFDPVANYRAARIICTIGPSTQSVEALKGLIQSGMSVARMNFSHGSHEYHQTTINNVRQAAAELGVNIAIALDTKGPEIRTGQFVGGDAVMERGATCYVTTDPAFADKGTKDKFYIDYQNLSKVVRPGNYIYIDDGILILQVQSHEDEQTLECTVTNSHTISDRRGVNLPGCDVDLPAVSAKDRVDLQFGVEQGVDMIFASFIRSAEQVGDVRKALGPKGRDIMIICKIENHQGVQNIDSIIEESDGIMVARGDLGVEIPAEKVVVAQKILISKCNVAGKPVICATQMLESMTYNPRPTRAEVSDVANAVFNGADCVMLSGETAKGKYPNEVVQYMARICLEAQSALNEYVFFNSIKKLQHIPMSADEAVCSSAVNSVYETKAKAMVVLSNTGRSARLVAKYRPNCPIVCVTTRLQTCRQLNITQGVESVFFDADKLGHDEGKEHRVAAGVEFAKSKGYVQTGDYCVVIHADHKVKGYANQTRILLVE
#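 qHTS format; LmPK 0.1 nM; substrates PEP 0.5 mM and ADP 0.1 mM. One-hour room-temperature incubation, then coupled luciferase luminescence; 0.5 nM enzyme wells mark activation.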
# TbPYK inhibitor = qHTS of Trypanosoma Brucei Inhibitors; TbPYK enzyme, Kinase-Glo Plus ATP luminescence, 45 min; 410,000 compounds, 0.12% hits; Potency, µM (series often up to 76.8 µM), without a hit: at the top dose activity, negative = inhibition, actives largely listed as inhibitors; AID 624173, 2012; also: potency is read from the fitted curve at half-maximal effect; % is scaled to controls: 0 for no effect and ±100 for the full control effect; nearly all actives have a fitted effect of over 50% in size
#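 Quantitative HTS: titrated library compounds versus trypanosomal pyruvate kinase in TEA buffer (pH 7.2) containing KCl, MgCl2, BSA and Tween-20. Reactions were initiated with ADP, 130 uM final. Kinase-Glo Plus luminescence was read after 45 min at RT.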
# Starred values were filed as active, the others as inactive; ? = inconclusive; · = no result given; + = active, no number; [ ] = remark or other dose. The sample as a whole holds a higher share of hits than the screen did. Unless noted, calls follow the shape of the dose curve; as a rule, active = well fitted curve in the direction sought with a large enough effect; inconclusive = small, poorly fitted or top-dose-only effect, or another doubt; inactive = no such curve, though single readings can be large; an effect the other way counts as inactive or inconclusive.
SMILES,Shiga toxin inh,FBPA Giardia inh,RE007 growth inh,CHX counter,LmPK inhibitor,TbPYK inhibitor
CCOC(=O)N1CCN(C(=O)C[C@@H]2C[C@@]3(C(=O)OC)CC(C)(C)CC=C3N(Cc3cccc4ccccc34)C2=O)CC1,·,·,30%,·,·,·
Cc1cc(OC(C)C(=O)N/N=C/CC(C)c2ccccc2)ccc1Cl (configuration not stated),-6,2%,9%,8,1%,-5%
O=C(Nc1nc2nccc(-c3ccccc3)n2n1)c1ccc(F)cc1,-9,7%,16%,1,1%,1%
CC(C)(C)c1ccc(-c2noc(CNC(=O)c3ccco3)n2)cc1,37,-10%,-2%,32*,0%,-1%
O=C(CN1CCCCC1)Nc1cccc(Br)c1,20,0%,29%,15*,0%,4%
Clc1ccc(-n2nnc(-c3cccnc3Cl)n2)cn1,50*,4%,-4%,35*,-2%,-1%
Nc1c(-c2cccs2)cnn1-c1nc(-c2ccc(F)cc2)cs1,44*,2%,-8%,17*,1%,-2%
CC(C)CC(N)c1csc(Nc2ccccn2)n1 (configuration not stated),·,·,13%[18.4 µM],·,·,-5%
Clc1ccc(-c2nnc3cccc(Cl)n23)c(Cl)c1,-13,-7%,30%,-3,-5%,-9%
Cc1ccc(/C=C/C(=O)Nc2ccncc2)o1,52,-8%,-15%,15,-4%,-15%
O=C(NCCc1cccs1)c1ccc(Cl)cc1,35*,-5%,84%,20*,-10%,-2%
CC(=O)Oc1cccc(NC(=O)c2cccc(C(=O)Nc3cccc(OC(C)=O)c3)c2)c1,·,5%,2%,-2,6%,1%
COc1ccc(C(C)(O)c2nc(-c3cccc(C(F)(F)F)c3)cs2)cc1 (configuration not stated),·,·,35µM*,·,·,-15%
CC(=O)c1sc(NC(=O)C(C)C)nc1C,-19,·,-5%,7,0%,0%
CN1[C@@H](Cc2ccccc2)COc2cc(N3CCSCC3)ccc2S1(=O)=O,·,·,4%,·,·,-3%
O=C(CSc1ncccc1-c1nc2ccccc2[nH]1)Nc1ccc2c(c1)OCCO2,92*,4%,2%,68*,-1%,-2%
O=C(c1cccs1)c1coc2ccc(O)cc12,81*,3%,-9%,75*,-3%,-2%
CCOc1ccc(C(=O)NC(=S)NCCCN2CCOCC2)cc1,-4,-3%,-11%,-2,-1%,1%
O=S(=O)(N/N=C\c1ccc(-c2ccccc2Cl)o1)c1ccccc1,19,-11%,-18%,-1,5%,-7%
CCOC(=O)CSc1nc2cc3c(cc2cc1C#N)OCO3,182*,1%,-5%,27,-6%,-11%
Cc1ccn2c(=O)nc(SCC(=O)c3ccc(Cl)cc3)nc2c1,·,·,4%,·,·,-2%
CC1(C(=O)NS(=O)(=O)c2ccc(Cl)cc2)CCN1C(=O)C1CC1 (configuration not stated),·,·,3%,·,·,3%
O=C(c1cccnc1)n1nc(-c2ccco2)nc1NCc1cccs1,124*,-8%,-2%,37*,0%,0%
Cc1ccccc1NC(=O)CSc1nccn1Cc1ccco1,·,·,-5%,·,·,-6%
CC(OC(=O)/C=C/c1ccco1)C(=O)NC1CCCCC1C (configuration not stated),·,·,8%,·,·,-1%
SMILES,Shiga toxin inh,FBPA Giardia inh,RE007 growth inh,CHX counter,LmPK inhibitor,TbPYK inhibitor
COc1cccc(OCc2cc(C(=O)N(Cc3ccccc3)CC3CC3)no2)c1,-7,3%,4%,9,7%,-7%
O=C1C(Cl)=C(NC2CCCCC2)C(=O)N1c1ccc(Cl)cc1,53*,-1%,1%,25*,0%,2%
CS(=O)(=O)N(CC(=O)NCc1ccccc1)c1ccc(Cl)cc1,-3,1%,3%,3,-6%,-2%
COc1ccc(C(=O)NCCn2cc(SCc3ccc(C(F)(F)F)cc3)c3ccccc32)cc1OC,·,·,·,·,·,3%
N/C(=N\OC(=O)CCCc1ccccc1)c1ccccn1,54*,12%,1%,35*,?,0%
COc1ccc(Br)cc1C1Nc2cccc3cccc(c23)N1,·,-28%,-10%,30*,1%,-7%
c1ccc(CCNc2ncnc3sccc23)nc1,73*,0%,-16%,35*,-25%,-8%
CCOc1ccc(NC(=O)COc2ccccc2)c([N+](=O)[O-])c1,82*,1%,0%,28*,0%,-1%
CCOc1ccc(-c2cc(NC(=O)Nc3ccccc3Cl)c(C(=O)OC)s2)cc1,·,·,·,·,·,-7%
COc1cc(Br)cc(C(=O)N2CCc3ccccc32)c1OC,·,·,-11%,·,·,-13%
COC(=O)c1ccc(OCC(=O)c2ccc(O)cc2O)cc1,54,10%,-5%,11,3%,-4%
Cc1cccc(C)c1OCc1nc2ccccc2[nH]1,0,-10%,-25%,3,3%,-3%
CCn1c(C(=O)OC)cc2c1ccn2-c1ccc(F)cc1,113*,-13%,-20%,54*,4%,?
COc1cc(S(=O)(=O)Nc2ccccc2C(=O)N2CCCCC2)ccc1NC(C)=O,·,·,5%,·,·,7%
O=C(N/N=C/C1CCCCC1)c1ccccn1,166*,-15%,2%,49*,-19%,-4%
C=CCc1cccc(/C=C/c2cc(=O)c3ccccc3[nH]2)c1O,65*,-16%,4%,25*,-1%,-4%
COc1cccc(OCc2cc(C(=O)N3CCNC(=O)C3Cc3ccccc3)no2)c1 (configuration not stated),74*,1%,-7%,40*,0%,4%
O=C(NCc1ccncc1)[C@@H]1CCCN1C(=O)[C@H]1CCCN1C(=O)c1c(F)cccc1F,·,·,8%,·,·,2%
CC(C)(C)c1ccc(C2Sc3ccccc3NC3=C2C(=O)c2ccccc23)cc1 (configuration not stated),·,·,·,·,·,-6%
Cc1ccc(NC(=O)C2(C)CCN2Cc2ccccc2OC(F)F)cc1 (configuration not stated),·,·,-12%,·,·,0%
O=C(Cc1ccccc1)N/N=C/c1ccccn1,·,·,-1%,·,·,7%
COC(=O)Nc1ccc2c(c1)ncn2C1CCCCC1,31*,-1%,-6%[3.69 µM],23*,0%,·
CCC(C)C(NC(=O)c1ccccc1NC(=O)c1ccc(OC)cc1)C(=O)NCCCn1ccnc1 (configuration not stated),-3,-9%,0%,12,-5%,3%
CCOC(=O)c1csc(NC(=O)c2ccc(OC)c(OC)c2)n1,-4,8%,8%,-3,4%,-6%

# High-throughput results from PubChem BioAssay.
